# Source: PubChem BioAssay AID887 (National Center for Advancing Translational Sciences (NCATS), 2007)
# Several values for one entry are separate records, joined by “and”; a condition that tells them apart may be missing. Equal entries are not always repeated. The whole screen tested about 74,000 compounds, of which about 1,100 (1.5%) were called active. Where a call stands in place of a potency, no number is given. Not shown: some 5% with an inconclusive outcome. The sample holds actives, similar compounds and a random draw of the others, so the mix is not that of the screen. A number with no mark means an inactive call. The call rests on the fitted dose curve; in most records, active means well fitted inhibition curve with a large enough effect; inconclusive means small, poorly fitted or top-dose-only effect; inactive means no such curve, though single readings can be large or run the other way.
# Biological target: Polyunsaturated fatty acid lipoxygenase ALOX15 (Homo sapiens) (UniProt P16050)
# Sequence (P16050 whole entry, looked up): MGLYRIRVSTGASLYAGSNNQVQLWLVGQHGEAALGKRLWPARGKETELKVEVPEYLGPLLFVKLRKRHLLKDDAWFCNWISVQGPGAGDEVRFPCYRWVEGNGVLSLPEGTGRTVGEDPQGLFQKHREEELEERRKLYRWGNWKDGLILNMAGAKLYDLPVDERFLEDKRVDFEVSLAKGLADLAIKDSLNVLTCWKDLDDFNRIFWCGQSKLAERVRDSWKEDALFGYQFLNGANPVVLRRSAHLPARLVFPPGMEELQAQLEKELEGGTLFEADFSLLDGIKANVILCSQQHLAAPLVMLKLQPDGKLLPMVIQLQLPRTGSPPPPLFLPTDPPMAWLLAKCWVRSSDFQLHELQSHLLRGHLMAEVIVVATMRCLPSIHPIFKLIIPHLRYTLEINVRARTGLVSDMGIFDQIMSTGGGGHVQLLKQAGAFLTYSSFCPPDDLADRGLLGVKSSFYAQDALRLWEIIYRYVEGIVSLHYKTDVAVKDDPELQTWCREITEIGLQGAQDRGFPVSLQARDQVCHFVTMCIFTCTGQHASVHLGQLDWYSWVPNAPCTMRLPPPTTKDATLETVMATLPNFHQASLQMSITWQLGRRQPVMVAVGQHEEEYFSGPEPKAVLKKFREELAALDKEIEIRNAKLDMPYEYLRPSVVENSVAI
# Experiment: qHTS Assay for Inhibitors of 15-hLO (15-human lipoxygenase); further: nearly all actives have a fitted effect of over 55% in size
# Details: purified 15hLO-1, xylenol orange hydroperoxide absorbance; series mostly up to 57.1 µM
# How it was run: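 Readout: Fe(III)-xylenol orange absorbance, 573-to-405 nm ratio as reaction progress. Enzyme 40 nM purified human 15hLO-1, substrate 50 uM arachidonic acid, 6 min RT after 15 min compound preincubation; Hepes pH 7.5 buffer with Triton X-100.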
# Potency means the concentration at half of the fitted maximal effect.
Compound,"activity change, negative = inhibition",Potency
CC1O[C@@H](Oc2c(-c3ccc(O)c(O)c3)oc3cc(O)cc(O)c3c2=O)C(O)C(O)C1O (some centres undefined),inactive,–
CCC(CCC(C)C1CCC2C3CC=C4CC(O)CC[C@@]4(C)C3CC[C@@]12C)C(C)C (some centres undefined),inactive,–
N#Cc1ccccc1-n1c(N)c(C(=O)N2CCCC2)sc1=S,–,20 µM (active)
CC(C)NC(=O)N1CCC2(CC1)CCN(C(=O)c1cccn1C)CC2,inactive,–
Nc1nc2c(nc(Cl)n2C2OC(CO)C(O)C2O)c(=O)[nH]1 (centres undefined),inactive,–
CC(=O)N1CCC2(CC1)CCN(c1ccncc1)CC2,inactive,–
CCCS(=O)(=O)C(=C1Nc2ccccc2N1)S(=O)(=O)CCC,inactive,–
O=C(OCc1cc2ccccc2[nH]c1=O)c1cccnc1,inactive,–
COC(=O)C(C(=O)OC)[C@@H]1CCCC(=O)C1,14.4% [at 11.4 µM],–
COc1ccc(-c2nnc(SC(=O)N3c4ccccc4Sc4ccccc43)o2)cc1,–,3.16 µM (active)
C/C(O)=C\c1nc(=O)c2c(C)cc(C)nc2n1-c1ccccc1,inactive,–
Cc1cccc(C)c1NC(=O)CCCSc1nnc(-c2ccco2)n1-c1ccccc1,inactive,–
CC(=O)OCC(=O)[C@@]1(O)CCC2C3CCC4=CC(=O)CC[C@]4(C)C3C(=O)C[C@]21C (some centres undefined),inactive,–
N#CC(C(=O)c1ccc(S(=O)(=O)N2CCCCCC2)cc1)c1nc2ccccc2[nH]1 (centres undefined),inactive,–
COC(=O)c1ccc2c(=O)n(CC3CCCO3)c(=S)[nH]c2c1 (centres undefined),inactive,–
O=C(O)c1ccc(Cl)c(S(=O)(=O)Nc2ccccc2Cl)c1,inactive,–
CCOC(=O)CSC1=C(C#N)C(c2sccc2C)CC(=O)N1 (centres undefined),inactive,–
N#Cc1ccc(COC(=O)Cn2nnc(-c3ccccc3)n2)cc1,inactive,–
Cc1c(O)cc(O)c2c(=O)c(-c3ccc(O)cc3)coc12,inactive,–
Cc1cnc(CNc2cc(-c3c(C)noc3C)ncn2)cn1,inactive,–
CC[C@@H]1Cc2cc(O)ccc2C2=C1c1ccc(O)cc1C[C@H]2CC,–,10 µM (active)
NC1(C(=O)OCc2ccccc2)CCCC1,-11.8% [at 11.4 µM],–
Cc1cc(C(=O)Nc2c(C)n(C)n(-c3ccccc3)c2=O)cs1,–,1.58 µM (active)
Cc1cccc(C(=O)O)c1[N+](=O)[O-],inactive,–

Compound,"activity change, negative = inhibition",Potency
CCCc1nc2c(C)cc(-c3nc4ccccc4n3C)cc2n1Cc1ccc(-c2ccccc2C(=O)O)cc1,inactive,–
COc1ccc2[nH]c(=O)c(CN(Cc3nnnn3CCc3ccccc3)CC3CCCO3)cc2c1 (centres undefined),–,1.26 µM (active)
Cc1cc(C)c2nc(N3CCCC3)c(C#N)cc2c1,–,2 µM (active)
Oc1ccc2c(c1)OCC1c3cc4c(cc3OC21)OCO4 (centres undefined),inactive,–
C[C@H]1CC[C@H](C(=O)O)N[C@@H]1c1ccc(C#Cc2ccccc2)cc1,-4.38% [at 11.4 µM],–
CO[C@H]1COC(=O)[C@@H](OCc2ccccc2)/C=C\[C@H](C)[C@@H](OC)COC(=O)[C@H](OCc2ccccc2)/C=C\[C@@H]1C,-2.96% [at 11.4 µM],–
c1ccc(Oc2ccccc2)cc1,inactive,–
Nc1ncn(C2OC(CO)C(O)C2O)c(=O)n1 (centres undefined),inactive,–
CCCCCCCCCc1ccc(OCCOCCOCCOCCOCCOCCOCCOCCOCCO)cc1,inactive,–
O=C(Oc1cc(OC(=O)c2ccccc2)c2c(c1)OC(c1ccc(OC(=O)c3ccccc3)c(OC(=O)c3ccccc3)c1)[C@@H](OC(=O)c1ccccc1)C2)c1ccccc1 (some centres undefined),inactive,–
CC1=C(/C=C/C(C)=C/C=C/C(C)=C/C=C/C=C(C)/C=C/C=C(C)/C=C/C2=C(C)CCCC2(C)C)C(C)(C)CCC1,inactive,–
Cc1nnc(SCC(=O)N2CCc3ccccc32)n1-c1ccccc1,inactive,–
C=CCSc1nc2c(c(=O)[nH]1)C(C(C)C)C(C#N)=C(N)O2 (centres undefined),inactive,–
CO[C@H]1COC(=O)[C@H](Cc2ccccc2)NC(=O)C/C=C\[C@@H](C)[C@H](OC)COC(=O)C/C=C\[C@@H]1C,10.5% [at 11.4 µM],–
Cc1ccc(-c2nc(CS(=O)CC(=O)N3CCN(c4ncccn4)CC3)c(C)o2)cc1 (centres undefined),inactive,–
Cc1ccc(S(=O)(=O)C(C#N)c2nc3ccccc3nc2N2CCCC2)cc1C (centres undefined),–,12.6 µM (active)
CCN(CC)c1ccc2oc(=O)c(C)nc2c1,–,25.1 µM (active)
c1cnn(-c2cc(N3CCOCC3)ncn2)c1,inactive,–
CC(C)(O)CCC(O)[C@@](C)(O)C1CC[C@]2(O)C3=CC(=O)C4CC(O)C(O)C[C@]4(C)C3CC[C@]12C (some centres undefined),inactive,–
C=C(C)C1CC=C(CO)CC1 (centres undefined),–,12.6 µM (active)
CCC1=C/C(=C\c2ccc3c(c2)OCO3)C(=O)S1,–,25.1 µM (active)
O=C1OCCC=C1[C@@H](O)CCc1ccccc1,9.13% [at 11.4 µM],–
COc1c(C)cccc1C(=O)Nc1cc(Cl)ccc1N1CCOCC1,inactive,–
O=C1C[C@@H](O)[C@@H](O)[C@H]2[C@@H]3C(=O)N(Cc4ccc5c(c4)OCO5)C(=O)[C@@H]3CC[C@H]12,6.76% [at 11.4 µM] and -0.286% [at 11.4 µM],–

Compound,"activity change, negative = inhibition",Potency
CC1C(O)CC2C(C(=O)O)=CO[C@@H](O[C@H]3OC(CO)C(O)C(O)C3O)C21 (some centres undefined),inactive,–
COC(=O)C1=C(C)N(Cc2ccccc2)C2=C3C(=O)N(c4ccccc4)C(=O)C3[C@@](O)(C(=O)OC)C(=O)N2C1c1ccccc1 (some centres undefined),4.96% [at 11.4 µM] and 4.92% [at 11.4 µM],–
O=C1OC(C(O)CO)C(O)=C1O (centres undefined),inactive,–
OCCCNC(c1ccccc1)c1ccc(O)cc1 (centres undefined),inactive,–
COc1ccc(COC(=O)N/N=C2/C[C@@H](O)[C@@H](O)[C@@H]3[C@@H]4C(=O)N([C@@H](C)c5ccccc5)C(=O)[C@H]4CC[C@@H]23)cc1,7.99% [at 11.4 µM],–
c1ccc(CSc2nnc(-c3ccco3)c(-c3ccco3)n2)cc1,–,6.31 µM (active)
Oc1cc(O)c2c(c1)OC(c1ccc(O)c(O)c1)C(O)C2 (centres undefined),–,12.6 µM (active)
COC(=O)NC(c1ccccc1)[C@]1(C(C)=O)CCCC1=O (some centres undefined),9.57% [at 11.4 µM],–
CN1CCC(CNC(=O)c2ccc(-n3c(=O)c(=O)[nH]c4ccccc43)cc2)CC1,inactive,–
O=C1NS(=O)(=O)c2ccccc21,inactive,–
Cc1cccn2c(=O)c3cc(C(=O)NCc4ccccn4)n(C)c3nc12,inactive,–
CC(C)Cn1c(CCC(=O)O)ccc1-c1cccs1,inactive,–
CCC(C(=O)NC1CCCC1)N(C(=O)c1snc(C(N)=O)c1N)c1ccc2c(c1)OCCO2 (centres undefined),–,25.1 µM (active)
COC(=O)CC1C(C)(C)C(OC(C)=O)C2CC3=C4CC(=O)OC(c5ccoc5)[C@]4(C)CCC3[C@@]1(C)C2=O (some centres undefined),inactive,–
C=C1C(=O)C23C(O)C1CCC2[C@]12COC3(O)C(O)C1C(C)(C)CC[C@H]2O (some centres undefined),inactive,–
CSc1sc(C)cc1C1C(C#N)=C(N)N(c2cccnc2)C2=C1C(=O)CCC2 (centres undefined),–,15.8 µM (active)
Cc1cc(C(=O)O)ccc1[N+](=O)[O-],inactive,–
CC/C=C/C/C=C/C/C=C/CCCCCCCC(=O)OCC,–,2.51 µM (active)
C=CCn1c(=O)c2ccccc2n2c(SCC(=O)N3CCCc4ccccc43)nnc12,inactive,–
CCOc1ccc2[nH]c(=O)c(CN(Cc3nnnn3Cc3ccccc3)CC3CCCO3)cc2c1 (centres undefined),inactive,–
C/C(CCN1CCCCc2nc(C)c(C)cc21)=N\O[C@@H](C)c1cn([C@@H]2COC[C@@H]2O)nn1,3.97% [at 11.4 µM],–
Cc1ccc(C(C(=O)NC2CCCCC2)N(C(=O)c2csnn2)C2CC2)o1 (centres undefined),inactive,–
Nc1nc2[nH]c(=O)c(=O)[nH]c2c(=O)[nH]1,inactive,–
COc1cc(C(=O)Nc2oc(-c3ccccc3)c(-c3ccccc3)c2C#N)cc(OC)c1OC,inactive,–

Compound,"activity change, negative = inhibition",Potency
Cn1c(COc2ccc(Cl)cc2)nc2ccccc2c1=O,–,25.1 µM (active)
Cc1ccc2nc(CC(=O)c3ccc4ccccc4c3)c(=O)[nH]c2c1,-4.04% [at 11.4 µM],–
COc1ccc(C(=O)n2nc(-c3ccc(C)cc3)nc2N)cc1OC,inactive,–
Nc1ncnc2c1ncn2C1CC(O)C(CO)O1 (centres undefined),inactive,–
CCc1ccc2oc(-c3ccc(N)cc3)nc2c1,inactive,–
CCOC(=O)Cn1c(N)c(C(=O)OC)sc1=S,inactive,–
CC(C)C(N)C(=O)OCCOCn1cnc2c(=O)[nH]c(N)nc21 (centres undefined),inactive,–
COC(=O)C1=C(C)Nc2ncnn2C1c1ccco1 (centres undefined),inactive,–
CCOC(=O)c1cccc(NC(=O)CCn2nnc3ccccc32)c1,inactive,–
CCCN(C/C=C\I)[C@@H]1CCc2cccc(O)c2C1,1.31% [at 25.6 µM],–
Cc1cccc2c3c(ccc12)C1=C(C(=O)C3=O)C(C)CO1 (centres undefined),inactive,–
COC1C[C@@H](O[C@@H]2C(C)C(=O)OC(C)C(C)C(O)C(C)C(=O)[C@@]3(CO3)CC(C)C(OC3OC(C)CC(N(C)C)C3O)C2C)OC(C)[C@@H]1O (some centres undefined),inactive,–
COc1cc(OC)c2c(c1Cl)OC1(C2=O)C(O)=CC(=O)CC1C (centres undefined),inactive,–
O=C(CSc1nnc2scc(-c3ccc(F)cc3)n12)NCc1ccco1,inactive,–
CCOC(=O)CSC1=C(C#N)C(c2ccco2)C(C(=O)OCc2ccccc2)=C(C)N1 (centres undefined),inactive,–
O=C(c1ccco1)N1CCC2(CC1)CCN(c1ncccn1)CC2,inactive,–
CC1(C)SC2C(NC(=O)COc3ccccc3)C(=O)N2C1C(=O)O (centres undefined),inactive,–
CC(C)CN1CCc2nc(-c3ccccc3)c3c(c2C1)COC(C)C3 (centres undefined),-12.9% [at 11.4 µM],–
O=C(O)C(O)[C@@](O)(Cc1ccc(O)cc1)C(=O)O (some centres undefined),inactive,–
O=C(NCc1ccccn1)c1cc2ccccc2oc1=O,inactive,–
Nc1nnc(SCCN2C(=O)c3ccccc3S2(=O)=O)s1,inactive,–
COc1ccc(C(=O)n2nc(-c3ccc(Cl)cc3)nc2N)cc1OC,inactive,–
